# Several values for one entry are separate records, joined by “and”; a condition that tells them apart may be missing. Equal entries are not always repeated. Records with an inconclusive call do not appear. Some structures have more than one record in an assay (separate samples or runs), and their calls can disagree. Activity calls are given as the source filed them. Unless noted, calls come from the whole dose curve; as a rule, active = well fitted curve in the direction sought with a large enough effect; inconclusive = small, poorly fitted or top-dose-only effect, or another doubt; inactive = no such curve, though single readings can be large; an effect the other way counts as inactive or inconclusive.
# Columns and labels:
# [1] = Cell Viability - LYMP2-004 (AID 966); note: potency is the fitted concentration of half-maximal effect; nearly all actives have a fitted effect of over 65% in size
# Summary of the method: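 Acute toxicity is scored as a concentration-dependent drop in intracellular ATP, quantified by luciferase luminescence, in human lymphoblastoid cells exposed to compound for 24 hr. AC50 derives from Hill-equation modelling.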
# [2] = Cell Viability - LYMP2-005 (AID 967); note: potency is the fitted concentration of half-maximal effect
# Summary of the method: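 LYMP2-005 human lymphoblastoid cells (2500/well) were treated with compounds for 24 h at 37 C. Intracellular ATP was then measured by CellTiter-Glo luminescence after 30 min at room temperature. AC50 values came from Hill-equation fits of qHTS concentration-response data.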
# [3] = Cell Viability - LYMP2-009 (AID 968); note: potency is the fitted concentration of half-maximal effect; nearly all actives have a fitted effect of over 55% in size
# [4] = Cell Viability - LYMP2-011 (AID 969); note: potency is the fitted concentration of half-maximal effect; nearly all actives have a fitted effect of over 60% in size
# Summary of the method: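 Acute toxicity is scored as a concentration-dependent drop in intracellular ATP of a human lymphoblastoid line after 24 hr treatment. Values are AC50s modeled with the Hill equation.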
# [5] = Cell Viability - LYMP2-017 (AID 972); note: potency is the fitted concentration of half-maximal effect; nearly all actives have a fitted effect of over 55% in size
# Summary of the method: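 Steps: plate 2500 lymphoblastoid cells per well; incubate 5 hr at 37 C; add compound across a concentration series and incubate 24 hr at 37 C; add CellTiter-Glo and read luminescence after 30 min at room temperature; fit Hill curves for AC50.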
# [6] = Cell Viability - LYMP2-019 (AID 973); note: potency is the fitted concentration of half-maximal effect; nearly all actives have a fitted effect of over 55% in size
# Summary of the method: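 Cells plated at 2500/well and allowed 5 hr at 37 C before compound addition. After 24 hr incubation, CellTiter-Glo reagent was added, plates sat 30 min at room temperature, and luminescence was recorded.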
# [7] = Cell Viability - LYMP2-023 (AID 975); note: potency is the fitted concentration of half-maximal effect; nearly all actives have a fitted effect of over 55% in size
# Summary of the method: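 Concentration-dependent drop in intracellular ATP measures acute cytotoxicity in a human lymphoblastoid line treated for 24 hours in complete culture medium. AC50 values are taken from Hill-equation fits of qHTS data.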
# [8] = Cell Viability - LYMP2-006 (AID 978); note: nearly all actives have a fitted effect of over 60% in size; note: potency is the fitted concentration of half-maximal effect
# Summary of the method: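 Potency values are Hill-fit AC50s for decreases in intracellular ATP (CellTiter-Glo luminescence). LYMP2-006 lymphoblastoid cells, 2500 per well, were exposed to compound in complete culture medium for 24 hr at 37 C.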
# [9] = Cell Viability - LYMP2-007 (AID 979);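 note: potency is the fitted concentration of half-maximal effect; cells exposed to compound for 24 h before reading; nearly all actives have a fitted effect of over 60% in size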
# Summary of the method: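 Acute toxicity is scored as a concentration-dependent fall in intracellular ATP in human lymphoblastoid cells treated 24 hr at 37 C, measured by luciferase luminescence; Hill-equation modelling yields AC50.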
# [10] = Cell Viability - LYMP2-008 (AID 980); note: potency is the fitted concentration of half-maximal effect; nearly all actives have a fitted effect of over 60% in size
# Summary of the method: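 Acute cytotoxicity is scored as concentration-dependent loss of cellular ATP in a human lymphoblastoid line after 24 hr treatment at 37 C. ATP is quantified by luciferase luminescence.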
# [11] = Cell Viability - LYMP2-012 (AID 982)
# [12] = Cell Viability - LYMP2-018 (AID 985);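 note: potency is the fitted concentration of half-maximal effect; compound exposure lasted 24 hr at 37 °C; nearly all actives have a fitted effect of over 50% in size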
# Summary of the method: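 Acute cytotoxicity is scored as a concentration-dependent drop in intracellular ATP after 24 hr exposure of the lymphoblastoid line in complete culture medium, measured by luciferase luminescence. Potency is expressed as AC50 from Hill modelling.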
# [13] = Cell Viability - LYMP2-020 (AID 986)
# Summary of the method: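 Acute cytotoxicity in a human lymphoblastoid line is scored as a concentration-dependent fall in cellular ATP after 24 hr at 37 C in complete medium. The positive control is tetraoctylammonium bromide, and potency is given as Hill-fit AC50.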
# [14] = Cell Viability - LYMP2-024 (AID 988)
# Summary of the method: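 Acute toxicity is measured as concentration-dependent loss of intracellular ATP in a human lymphoblastoid line treated 24 hours at 37 C. Luciferase luminescence quantifies ATP; AC50 values come from standard Hill-equation modelling.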
# [15] = Cell Viability - LYMP1-002 - Assay at 24 hr (AID 993); note: potency is the fitted concentration of half-maximal effect
# Summary of the method: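 qHTS, LYMP1-002 lymphoblastoid, 24 h cpd, 37 C, CellTiter-Glo ATP luminescence; AC50 via Hill eq.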
# [16] = Cell Viability - LYMP1-002 - Assay at 40 hr (AID 994)
# Summary of the method: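 Viability in the human lymphoblastoid line was measured as intracellular ATP via CellTiter-Glo after 40 hr compound exposure. Tetraoctylammonium bromide served as positive control.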
# [17] = target: Androgen receptor (Homo sapiens) (UniProt P10275); assay: qHTS assay for small molecule agonists of androgen receptor signaling (AID 588515; active = well fitted curve in the direction sought with a large enough effect in the signal ratio, with a control signal flat; the % refers to the signal ratio; note: % is set by controls: 0 for no effect and ±100 for the full control effect); conditions: AR-UAS-bla HEK293, beta-lactamase ratio, agonist 16 h; stronger effect = higher value
# Sequence of Androgen receptor (Homo sapiens) (P10275 whole entry, looked up): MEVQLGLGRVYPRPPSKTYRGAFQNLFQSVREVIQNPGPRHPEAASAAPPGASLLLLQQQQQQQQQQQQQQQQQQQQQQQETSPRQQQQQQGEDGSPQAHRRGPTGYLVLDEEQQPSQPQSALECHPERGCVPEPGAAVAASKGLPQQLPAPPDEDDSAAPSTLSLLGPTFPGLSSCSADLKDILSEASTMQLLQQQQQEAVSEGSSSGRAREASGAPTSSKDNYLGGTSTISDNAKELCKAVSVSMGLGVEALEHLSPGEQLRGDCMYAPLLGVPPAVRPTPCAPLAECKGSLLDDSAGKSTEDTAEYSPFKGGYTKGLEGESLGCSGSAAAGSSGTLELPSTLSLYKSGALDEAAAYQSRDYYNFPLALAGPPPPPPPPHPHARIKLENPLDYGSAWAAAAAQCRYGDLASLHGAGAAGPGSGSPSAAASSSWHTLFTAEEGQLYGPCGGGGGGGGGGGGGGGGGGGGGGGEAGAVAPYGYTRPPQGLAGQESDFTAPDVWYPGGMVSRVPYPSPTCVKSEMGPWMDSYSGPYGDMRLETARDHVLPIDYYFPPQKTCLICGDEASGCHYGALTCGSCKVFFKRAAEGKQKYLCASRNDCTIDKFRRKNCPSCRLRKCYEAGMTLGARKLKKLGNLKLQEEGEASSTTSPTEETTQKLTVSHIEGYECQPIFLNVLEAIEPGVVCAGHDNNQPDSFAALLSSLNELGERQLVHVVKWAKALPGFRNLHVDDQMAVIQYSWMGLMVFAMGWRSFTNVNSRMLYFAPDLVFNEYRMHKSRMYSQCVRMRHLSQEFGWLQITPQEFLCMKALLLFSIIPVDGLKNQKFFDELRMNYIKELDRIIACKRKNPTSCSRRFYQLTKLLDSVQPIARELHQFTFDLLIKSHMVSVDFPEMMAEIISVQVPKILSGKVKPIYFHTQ
# Summary of the method: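 EC50 and efficacy came from Hill fits of titrations (up to 92 uM) normalized to 30 nM R1881 as 100% and DMSO as 0%. Compound exposure was 16 h at 37 C on AR-UAS-bla HEK293 cells, with a 405/460/530 nm CCF4 fluorescence read.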
# [18] = target: Androgen receptor (Homo sapiens) (UniProt P10275); assay: qHTS assay for small molecule antagonists of androgen receptor signaling (AID 588516; active = well fitted curve in the direction sought with a large enough effect in the signal ratio, with a control signal flat, not every such curve was filed as active; the % refers to the signal ratio; note: potency is the fitted concentration of half-maximal effect)
# Summary of the method: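 Antagonist mode: inhibition of R1881-stimulated (10 nM final) bla reporter in GeneBLAzer AR HEK 293 cells, 16 h at 37C, compounds titrated. IC50 and efficacy from Hill-equation fits of 405/460–530 nm FRET ratios.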
# [19] = target: Bile acid receptor (Homo sapiens) (UniProt Q96RI1); assay: qHTS assay for small molecule agonists of farnesoid X receptor signaling (AID 588527; calls by dose curve;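 note: series mostly up to about 77 µM; 0% = vehicle basal and 100% = reference agonist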); conditions: HEK293T FXR-UAS-bla, beta-lactamase ratio, 16 h; activation: stronger effect = higher value
# Sequence of Bile acid receptor (Homo sapiens) (Q96RI1 whole entry, looked up): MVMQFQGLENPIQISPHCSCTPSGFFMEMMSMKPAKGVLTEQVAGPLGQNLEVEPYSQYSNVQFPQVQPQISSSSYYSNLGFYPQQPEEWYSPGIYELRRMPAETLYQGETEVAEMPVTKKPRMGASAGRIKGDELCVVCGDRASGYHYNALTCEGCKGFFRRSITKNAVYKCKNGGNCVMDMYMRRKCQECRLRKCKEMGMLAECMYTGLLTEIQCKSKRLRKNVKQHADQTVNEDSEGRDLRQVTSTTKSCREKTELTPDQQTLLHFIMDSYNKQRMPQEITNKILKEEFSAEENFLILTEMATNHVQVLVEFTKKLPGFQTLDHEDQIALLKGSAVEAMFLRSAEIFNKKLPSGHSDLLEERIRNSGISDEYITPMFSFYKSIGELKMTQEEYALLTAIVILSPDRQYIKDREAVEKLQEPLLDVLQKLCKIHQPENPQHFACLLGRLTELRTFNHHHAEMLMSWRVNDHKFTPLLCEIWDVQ
# Summary of the method: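 Quantitative HTS used FXR-UAS-bla HEK293T cells with 16 h compound incubation at 37 C. EC50 values came from concentration-response curves normalized to chenodeoxycholic acid.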
smiles,measurement,setting,value
O=C1C2(Cl)C3(Cl)C4(Cl)C(Cl)(Cl)C5(Cl)C3(Cl)C1(Cl)C5(Cl)C24Cl (centres undefined),Potency,[1],39.8 µM (active)
same,Potency,[2],39.8 µM (active)
same,Potency,[3],50.1 µM (active)
same,Potency,[4],63.1 µM (active)
same,Potency,[5],50.1 µM (active)
same,Potency,[6],50.1 µM (active)
same,Potency,[7],50.1 µM (active)
same,Potency,[8],39.8 µM (active) and inactive
same,Potency,[9],39.8 µM (active) and 50.1 µM (active)
same,Potency,[10],50.1 µM (active)
same,Potency,[11],inactive
same,Potency,[12],50.1 µM (active)
same,Potency,[13],inactive
same,Potency,[14],inactive
same,Potency,[15],31.6 µM (active) and 79.4 µM (active)
same,Potency,[16],25.1 µM (active) and 50.1 µM (active)
same,activation,[17],0.62% (inactive)
same,Potency,[18],44.7 µM (active) and inactive
same,activation,[19],1.21% (inactive) and 8.36% (inactive)
